The subject of one experiment is Klebsiella pneumoniae. The following applies: Concentration 32 ug.mL-1; ASSAY_TEST Inhibition of Bacterial Growth; detection method Absorption (OD600); MEDIA CAMHB; plate type 384well; NBS; CORNING #3640; time 18 hr.
Another experiment relates to Candida albicans. The following applies: 32 ug/mL.
Another experiment relates to Cryptococcus neoformans. The following applies: Concentration 32 ug.mL-1; ASSAY_TEST Inhibition of Fungal Growth; detection method Resazurin; Absorption (OD600-OD570); plate type 384well; NBS; CORNING #3640. (In general: Resazurin is reduced to fluorescent resorufin, in cell work by metabolically active cells.)

Structures are written as SMILES. Measured potencies and affinities stand elsewhere.

As a reminder, the Inhibition is the change of the read-out against control, counted positive when it falls. With `[N-]=[N+]=NC[C@H]1OC(O)[C@@H](O)[C@@H]1O` (stereo partly drawn), the Inhibition in the experiment on Klebsiella pneumoniae was 29.69%; with Candida albicans, 3.08%; in the experiment with Cryptococcus neoformans it was -7.43%.

The values above are taken from ChEMBL document CHEMBL4513143, “CO-ADD screening of University of Natural Resources and Life (Austria) compounds”.
